Sampled rows, rich in hits. Any-hit rate of the full collection: about 1.2%.
KAT2A inh = qHTS Assay for Inhibitors of GCN5L2 | Histone acetyltransferase KAT2A (Homo sapiens), Q92830 | GCN5L2 HAT assay, ThioGlo1 CoA-SH fluorescence | Potency, µM (series often up to 58.9 µM), inactives show at the top dose activity change, negative = inhibition, usual class: inhibitors | 390,000 compounds, 0.21% hits | AID 504327, 2011; note: potency is the fitted concentration of half-maximal effect
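GCN5L2 (20nM final) in 50mM HEPES, 0.1mM EDTA pH 7.5, 0.01% Tween-20 was preincubated 15 min at room temperature with compound, then given ThioGlo1 (50uM), H3(1-25) peptide (75uM) and acetyl-CoA (70uM); CoA-thiol fluorescence (Ex340/Em540) was read at 0 and 20 min.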
RGS4 inh = Inhibitors of Regulator of G Protein Signaling (RGS) 4: qHTS. 390,000 compounds, 0.039% hits. AID 504845, 2011. Potency, µM (highest dose often 114 µM), inactives show top-dose activity change, negative = inhibition, actives largely listed as inhibitors. Transcreener GDP fluorescence polarization, RGS4-accelerated GTP hydrolysis; note: potency is the fitted concentration of half-maximal effect; nearly all actives have a fitted effect of over 75% in size
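MLSMR compounds (23 nl, pin-transferred) preincubated 10 min at room temperature with a 500nM (2x) first reagent, then RGS4 at 900nM (2x) plus Transcreener GDP mix added; fluorescence polarization (620/688 nm) read before and after 90 min at 30 °C.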
KCNH2 3.1 inh = qHTS for Inhibitors of KCHN2 3.1: Mutant qHTS | Potassium voltage-gated channel subfamily H member 2, brain isoform KCNH2 3.1 (human) | U2OS KCNH2 3.1, thallium flux FluxOr; stronger effect = lower value | activity change, % (tested at about 1.8 µM) | 340,000 compounds, 0.95% hits | AID 720553, 2013;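 active = maximum activity change below -70%; inconclusive = maximum activity change from -70% to -50%; inactive = maximum activity change above -50%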;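 note: thallium influx rate constant from kinetic fluorescence after stimulation buffer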
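Steps: virus added to U2OS suspension (4 h, RT, dark); medium with 10% FBS added, cells plated, 37 C overnight; FluxOr/Red40 loading buffer 45 min RT; stimulation buffer, 2 min kinetic read; rate constant normalized.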
Pin1 inhibitor = qHTS Assay to Find Inhibitors of Pin1. 390,000 compounds, 0.009% hits. AID 504891, 2011. Potency, µM (doses to about 115 µM), for the others: top-dose activity, negative = inhibition, most hits filed as inhibitors. Pin1 FP peptide displacement, HiFluor488, 10 min; active = well fitted inhibition curve with a large enough effect in the polarisation, with a control signal flat, not every such curve was filed as active; inconclusive = small, poorly fitted or top-dose-only effect, or effect the other way, or a change in a side signal; inactive = no such curve, though single readings can be large or run the other way; the % refers to the polarisation; note: potency is the fitted concentration of half-maximal effect
Target sequence (Q13526 whole entry, looked up): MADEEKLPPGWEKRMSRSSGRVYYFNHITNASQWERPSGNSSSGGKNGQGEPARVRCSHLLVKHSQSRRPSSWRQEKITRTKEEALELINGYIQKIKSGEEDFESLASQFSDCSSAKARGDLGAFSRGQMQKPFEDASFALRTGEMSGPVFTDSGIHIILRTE
KCNH2 WT inh = qHTS for Inhibitors of KCHN2 3.1: Wildtype qHTS; U2OS, BacMam KCNH2, thallium flux FluxOr; stronger effect = lower value; activity change, % at 1.84 µM; 340,000 compounds, 0.37% hits;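 active = maximum activity change below -70%; inconclusive = maximum activity change between -70% and -50%; inactive = maximum activity change above -50%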
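U2OS cells transduced with wild-type KCNH2 virus are loaded with FluxOr dye for 45 min, and thallium flux is measured in kinetic reads before and after stimulation buffer. Rate constants are normalized to DMSO controls.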
PGK inhibitor = qHTS Assay to Find Inhibitors of Phosphoglycerate Kinase | Phosphoglycerate kinase, glycosomal (Trypanosoma brucei brucei), P07378 | AID 602233, 2012 | 380,000 compounds, 0.043% hits | Potency, µM (highest dose often 57.5 µM), without a hit: at the top dose activity change, negative = inhibition, hits mostly inhibitors | PGK/GAPDH coupled, Kinase-Glo luminescence, 60 min; note: potency is the fitted concentration of half-maximal effect; nearly all actives have a fitted effect of over 60% in size
Target sequence (P07378 whole entry, looked up): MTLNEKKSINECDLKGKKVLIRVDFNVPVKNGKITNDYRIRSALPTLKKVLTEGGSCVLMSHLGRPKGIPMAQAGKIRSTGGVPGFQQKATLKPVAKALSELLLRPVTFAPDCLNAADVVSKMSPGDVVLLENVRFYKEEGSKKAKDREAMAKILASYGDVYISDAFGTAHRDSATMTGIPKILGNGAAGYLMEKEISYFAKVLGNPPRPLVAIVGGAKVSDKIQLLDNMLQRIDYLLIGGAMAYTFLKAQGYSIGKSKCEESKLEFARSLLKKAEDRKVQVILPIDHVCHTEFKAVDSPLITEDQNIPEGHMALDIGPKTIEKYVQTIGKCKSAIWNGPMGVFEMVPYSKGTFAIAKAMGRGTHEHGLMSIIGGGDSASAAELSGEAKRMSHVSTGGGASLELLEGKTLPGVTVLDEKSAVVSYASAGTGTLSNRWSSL
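Recombinant glycosomal PGK reaction used 1,3-bisphosphoglycerate generated in-well by GAPDH (100nM final) in 100mM TEA pH 7.6, 5mM MgCl2, 0.01% Tween-20. After 60 minutes at room temperature, ATP was read by Kinase-Glo Plus luminescence end-point.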
Starred values were filed as active, the others as inactive; [ ] = dose if it differs, or a comment. Unless noted, calls come from the whole dose curve; as a rule, active = well fitted curve in the direction sought with a large enough effect; inconclusive = small, poorly fitted or top-dose-only effect, or another doubt; inactive = no such curve, though single readings can be large; an effect the other way counts as inactive or inconclusive. % is set by controls: 0 for no effect and ±100 for the full control effect.

`COCCN(CC1CCCN(C2Cc3ccccc3C2)C1)C(=O)CCC(C)=O` (configuration not stated) gave KAT2A inh 1.6%, RGS4 inh 13.1%, KCNH2 3.1 inh -15.7, Pin1 inhibitor -0.6%, KCNH2 WT inh 36.1 and PGK inhibitor -7.8%.
Screening CCN1CCN(c2ccc(S(=O)(=O)N3CCCCC3)cc2NC(=O)COc2cc(C)ccc2Cl)CC1 returned KAT2A inh -23.0%, RGS4 inh -13.6%, KCNH2 3.1 inh -82.6*, Pin1 inhibitor 16.9%, KCNH2 WT inh 3.6 and PGK inhibitor 4.4%.
O=C(c1ccc(Br)cc1)N1CCC2(CC1)NCCc1[nH]cnc12 was read as KAT2A inh -5.5%, RGS4 inh -11.6%, KCNH2 3.1 inh -87.3*, Pin1 inhibitor -4.0%, KCNH2 WT inh inconclusive and PGK inhibitor -7.1%.
For COc1ccc(Nc2ccnc3ccccc23)cc1 the results were KAT2A inh -4.9%, RGS4 inh 37.3%, KCNH2 3.1 inh -2.4, Pin1 inhibitor -5.4%, KCNH2 WT inh -1.7 and PGK inhibitor 3.3%.
`CCN1C(=O)C(=CC=CN(C)c2ccccc2)SC1=S` gave KCNH2 3.1 inh -45.7, KCNH2 WT inh -72.2* and PGK inhibitor -7.4%.
For COc1ccc(/C=C/c2cc(C(=O)O)c3ccccc3n2)cc1 the results were KAT2A inh -24.6%, RGS4 inh 19.7%, KCNH2 3.1 inh 12.3, Pin1 inhibitor inconclusive, KCNH2 WT inh -14.6 and PGK inhibitor -4.5%.
`CCOc1ccc2nc(N3CCC(C(=O)N4CCN(C(=O)c5ccco5)CC4)CC3)sc2c1` gave KAT2A inh -4.2%, RGS4 inh -24.8%, KCNH2 3.1 inh -76.6*, Pin1 inhibitor 3.8%, KCNH2 WT inh -34.6 and PGK inhibitor -2.7%.
Screening O=C(CNC(=S)N(CCCN1CCOCC1)Cc1cccs1)NCc1ccc(Cl)cc1 returned KAT2A inh -1.5%, RGS4 inh 0.9%, KCNH2 3.1 inh -83.0*, Pin1 inhibitor 4.1%, KCNH2 WT inh -83.7* and PGK inhibitor 1.1%.
`CCOc1cc(C(=S)N2CCCCC2)ccc1OS(=O)(=O)c1ccc(Cl)cc1` gave KAT2A inh 32.4%, RGS4 inh 1.2%, KCNH2 3.1 inh -114.4*, Pin1 inhibitor inconclusive, KCNH2 WT inh 6.1 and PGK inhibitor -7.6%.
For O=C(NCc1ccc(OC(F)(F)F)cc1)C1CC2Cn3c(nc4ccccc43)C2N1Cc1ccccc1 (configuration not stated) the results were KAT2A inh -7.1%, RGS4 inh 9.5%, KCNH2 3.1 inh -97.8*, Pin1 inhibitor 2.8%, KCNH2 WT inh -75.8* and PGK inhibitor 0.7%.
Screening Cc1ccc(C)c(Nc2nc3c(S(=O)(=O)c4ccccc4)nnn3c3ccccc23)c1 returned KAT2A inh -2.8%, RGS4 inh 15.9%, KCNH2 3.1 inh -71.6*, Pin1 inhibitor -1.4%, KCNH2 WT inh -1.5 and PGK inhibitor 2.6%.
CCOc1cc(C(=S)N2CCCCC2)ccc1OS(=O)(=O)c1ccc(Br)cc1 was read as KAT2A inh -13.0%, RGS4 inh 15.1%, KCNH2 3.1 inh -6.9, Pin1 inhibitor 1.4%, KCNH2 WT inh -5.8 and PGK inhibitor 1.9%.
For COc1ccccc1NC(=O)CN1CCN(CC(=O)Nc2ccc(F)cc2F)CC1 the results were KAT2A inh -1.3%, RGS4 inh 22.0%[56.9 µM], KCNH2 3.1 inh -86.4*, Pin1 inhibitor -0.6%, KCNH2 WT inh -10.0 and PGK inhibitor 2.0%.
For COc1cccc(COCCN2CCN(S(=O)(=O)c3ccccc3)CCC2=O)c1 the results were RGS4 inh 9.9% and Pin1 inhibitor -1.4%.
`COc1cccc(NC(=O)C2CC(=O)N(c3ccc(Br)cc3)C2)c1` (configuration not stated) gave KAT2A inh -2.8%, RGS4 inh -3.7%, Pin1 inhibitor 1.6% and PGK inhibitor -13.9%.
Screening CCN1C(=O)c2ccccc2S(=O)(=O)c2ccc(C(=O)NCc3ccc(C)cc3)cc21 returned KAT2A inh -2.1%, RGS4 inh -27.2%, Pin1 inhibitor 9.9% and PGK inhibitor 2.3%.
Screening O=C(CNS(=O)(=O)c1cccc(Cl)c1)Nc1ccc(-c2nc3ccccc3s2)cc1 returned KAT2A inh -1.5%, RGS4 inh 8.9%, KCNH2 3.1 inh -73.5*, Pin1 inhibitor -0.4%, KCNH2 WT inh -7.7 and PGK inhibitor -2.3%.
For C#CCOCCOCCOCCNc1nc(N2CCN(C(=O)Cn3cc(CCO)nn3)CC2)nc(N2CCN(C(=O)[C@H](CCCCN)n3cc(CC(C)O)nn3)CC2)n1 (some centres not stated) the results were RGS4 inh 10.9%, KCNH2 3.1 inh 11.0, Pin1 inhibitor -3.1%, KCNH2 WT inh -2.5 and PGK inhibitor -7.6%.
For COc1ccc(CNc2nc3c(-c4ccc(C)cc4)nnn3c3ccccc23)cc1 the results were KAT2A inh -0.9%, RGS4 inh -12.5%, Pin1 inhibitor 0.7% and PGK inhibitor 0.7%.
Screening OC(COC(c1ccc(F)cc1)c1ccc(F)cc1)CN1CCc2ccccc2C1 (configuration not stated) returned KAT2A inh inconclusive, RGS4 inh -7.3%, KCNH2 3.1 inh -109.6*, Pin1 inhibitor -2.1%, KCNH2 WT inh -29.2 and PGK inhibitor 2.1%.
For Cc1cccc(-c2cc3c(nn2)-c2ccccc2C3=O)c1 the results were KAT2A inh 3.1%, RGS4 inh 1.7%, KCNH2 3.1 inh 4.8, Pin1 inhibitor -8.3%, KCNH2 WT inh -7.7 and PGK inhibitor -27.8%.
Screening CCOC(=O)c1ccc(NC(=S)N(CCN2CCCCCC2)Cc2ccco2)cc1 returned KAT2A inh -6.1%, RGS4 inh -23.5%, KCNH2 3.1 inh -89.6*, Pin1 inhibitor -0.3%, KCNH2 WT inh 15.4 and PGK inhibitor -7.1%.
`Cc1ccc(OCC(=O)Nc2ccccc2N2CCCC2)c(C)c1` gave KAT2A inh -13.0%, RGS4 inh -17.2%, KCNH2 3.1 inh -10.9, Pin1 inhibitor 5.4%, KCNH2 WT inh active and PGK inhibitor inactive.
`COc1ccc(-c2ccccc2C2C3C=CCCC3(C)C(=O)N2Cc2ccccc2)cc1` (configuration not stated) gave RGS4 inh -18.8% and Pin1 inhibitor 0.6%.
